# In PubChem BioAssay AID652104 (National Center for Advancing Translational Sciences (NCATS), 2013):
# The whole screen tested about 410,000 compounds, of which about 7,200 (1.8%) were called active. Entries that show only a call come without a potency. Another 7% or so got no clear call; they are omitted. Calls come from the whole dose curve; as a rule, active = well fitted activation curve with a large enough effect; inconclusive = small, poorly fitted or top-dose-only effect, or another doubt; inactive = no such curve, though single readings can be large or run the other way. This excerpt belongs to a sample that is enriched for actives.
# Assay: qHTS of TDP-43 Inhibitors; note: nearly all actives have a fitted effect of over 50% in size
# Conditions: TDP-43 expressing yeast growth rescue, BacTiter-Glo, 24 h; series mostly up to 46.1 µM
# Excerpt: The goal of this project is to identify new chemical probes capable of reversing the toxicity associated with TDP-43 which is associated with frontotemporal lobar degeneration and amyotrophic lateral sclerosis. These compounds will provide a complementary approach to deciphering the tangled mechanisms of toxicity and protection that we have uncovered through genome-wide genetic screens and are beginning to uncover in a large-scale proteomics analysis with mass spectroscopy.
# To this end, a miniaturized assay was developed to be screened against the Molecular Libraries Small Molecule Repository (MLSMR) to discover TDP-43 inhibitors. Please note that in the set-up this yeast-based assay compounds that inhibit as TDP-43, have a read-out as activators.
# NIH Chemical Genomics Center [NCGC]
# NIH Molecular Libraries Probe Centers Network [MLPCN]
# Assay Submitter (PI): Susan Lindquist, Whitehead Institute/MIT
# Dispense 2.5 microL yeast galactose medium per 1536-well plate, pin compound, dispense 2.5 microL TDP-43 expressing yeast in galactose medium at OD600=0.02 (pregrown in raffinose medium to mid-log phase) per well, incubate for 24 hr at 30 deg C, and cell growth will be measured using 5 microL of Bactiter/Glo reagent to entire plate and read using Luminescence Protocol in ViewLux.
# Potency is the fitted concentration of half-maximal effect.
Structure (SMILES),Potency,growth rescue (activation)
O=C(N/N=C/c1cccc(OCc2ccccc2)c1)c1ccc(Br)o1,11.2 µM (active),–
COc1cc(C(=O)NCCc2csc3nc(-c4ccccc4C)nn23)cc(OC)c1OC,inactive,–
COc1ccc(C(=O)N2CCC(c3nc4ccccc4o3)CC2)cc1,inactive,–
N#Cc1nc(/C=C/c2ccc(F)cc2)oc1NC1CCCCC1,inactive,–
COc1ccc(N2CCN(Cc3nc4c(c(=O)[nH]c(=O)n4C)n3Cc3ccc(Cl)cc3)CC2)cc1,inactive,–
CCS(=O)(=O)N1CCN(C(=O)c2cccs2)CC1,inactive,–
O=C(COC(=O)c1cccc(Cl)c1Cl)NC1CCCCCC1,inactive,–
O=C(CSc1ccccc1)Nc1cccc(S(=O)(=O)N2CCOCC2)c1,inactive,–
Cc1cc(C)c(NC(=O)c2cc3sc(Cl)cc3n2C)c(C)c1,inactive,–
COc1ccc(C)cc1-n1c(-c2ccc(C)cc2)cc2c1CC(C)(C)CC2=O,inactive,–
CN(C)c1cccc(C(=O)Nc2nc3ccc(S(=O)(=O)NC(C)(C)C)cc3s2)c1,–,6.18% [at 9.22 µM] (inactive)
Cc1cc(O)cc(O)c1C(=O)Cc1cnn(-c2ccccc2)c1,8.91 µM (active),–
CCc1cc2c(NC(Cc3ccccc3)C(=O)O)ncnc2s1 (centres undefined),inactive,–
COc1ccc(S(=O)(=O)N2CCN(C(=S)NCC3CCCO3)CC2)cc1OC (centres undefined),inactive,–
N/C(=N\OC(=O)CCn1cccc(C(F)(F)F)c1=O)c1ccc(OC(F)(F)F)cc1,inactive,–
CCNC(=O)N1CCN(S(=O)(=O)c2ccc3c(c2)OCCCO3)CC1,inactive,–
O=C(O)C1CCN(c2ccc([N+](=O)[O-])cc2[N+](=O)[O-])CC1,inactive,–
O=C(CSc1nc2c(c(=O)[nH]1)CN(Cc1ccc(F)cc1)CC2)Nc1ccccc1Cl,inactive,–
Cc1c(NC(=O)Cc2ccccc2)cccc1-c1nc2cccnc2s1,inactive,–
Cc1ccc(NC(=O)C(=O)NCC(c2cccnc2)N2CCOCC2)cc1 (centres undefined),inactive,–
O=C1OC(C(=O)Nc2cccc(Br)c2)Cc2ccccc21 (centres undefined),inactive,–
Cc1ccc(Cl)cc1NC(=O)Cc1ccc(-n2c(C)nc3cccnc32)cc1,inactive,–
CCC(=O)N1CCc2cc(Br)cc(S(=O)(=O)NCc3ccc(Cl)cc3)c21,inactive,–
Cc1ccccc1C(=O)O,inactive,–
Brc1ccc(C2=CC(c3ccco3)n3ncnc3N2)cc1 (centres undefined),12.6 µM (active),–

Structure (SMILES),Potency,growth rescue (activation)
CSc1nc(=O)c2c(n1C)NC(=O)CC2c1ccccc1OC(C)C (centres undefined),–,5.81% [at 9.22 µM] (inactive)
Cc1nn(-c2ccccc2)c2sc(C(=O)N(Cc3ccco3)C(C)C(=O)NC(C)(C)C)cc12 (centres undefined),inactive,–
COc1ccc(CCNC(=O)c2ccc3c(c2)nc(C)n3-c2ccc(Br)cc2)cc1OC,inactive,–
Cc1cc(-c2ccc(C)c(S(=O)(=O)N3c4ccccc4CC3C)c2)on1 (centres undefined),inactive,–
CCc1cc2c(cc3c(=O)n(CC(=O)NCc4cccc(Cl)c4)nc(CC)n32)s1,inactive,–
CCn1cc(C(=O)NCc2ccc(C)cc2)c(=O)c2cc(S(=O)(=O)N3CCc4ccccc4C3)ccc21,inactive,–
Cc1nc2ccccc2c(-c2ccccc2)c1C(=O)c1ccccc1,22.4 µM (active),–
COc1ccc(/C=C/c2nc(C#N)c(NCc3ccc(F)cc3)o2)cc1OC,inactive,–
CCc1nnc(SCc2c(F)cccc2Cl)c2cc3sccc3n12,inactive,–
Nc1c(Cl)cc(-c2csc(N3CCCC3c3nc4cc(Cl)c(Cl)cc4n3CCOCCO)n2)cc1Cl (centres undefined),inactive,–
CC(NC(=S)Nc1ccccc1)C1COc2ccccc2O1 (centres undefined),12.6 µM (active),–
CCc1nnc(SCC(=O)Nc2cc(OC)ccc2OC)nc1CC,inactive,–
COc1ccc(CNC(=O)c2ccc(-c3cccnc3)c3ccoc23)cc1OC,inactive,–
COc1ccc(-c2nc3cc(C)ccn3c2NC2CCCCC2)cc1SC1CCCCC1,inactive,–
COc1ccc(Nc2cc(Sc3ccc(OC)cc3)ncn2)cc1,22.4 µM (active),–
CC(C)C1Cc2[nH][nH]c(=O)c2C(c2ccc(Cl)cc2)O1 (centres undefined),20 µM (active),–
CCN(CC)S(=O)(=O)c1ccc2nc(CSc3nnnn3-c3ccc(O)cc3)[nH]c2c1,inactive,–
Brc1cccc(-c2nnn3c2nc(NC2CCCCC2)c2ccccc23)c1,inactive,–
COc1cccc(N2CCN(C(=O)CCCCCn3c(=O)[nH]c4ccccc4c3=O)CC2)c1,inactive,–
CSc1oc(-c2cccs2)nc1S(=O)(=O)c1ccc(Br)cc1,inactive,–
CC(C)(C)c1ccc(C(=O)Nc2ccc3c(c2)CCCN3C(=O)c2cccs2)cc1,–,18.3% [at 9.22 µM] (inactive)
CCCCC/C=C/C1=CC(=O)C[C@H](c2ccc(Cl)cc2)C1,inactive,–
CN(CCOc1ccccc1)C(=O)c1cc(-c2ccco2)nc2ccccc12,35.5 µM (active),–
CCn1cc2nc(SCc3ccccc3Cl)n(CCc3ccccc3)c(=O)c2n1,inactive,–
O=C(O)/C=C/c1ccc2c(c1)OCCO2,15.8 µM (active),–

Structure (SMILES),Potency,growth rescue (activation)
COc1ccc(CNC(=O)c2cc3c(=O)[nH]c4ccccc4c3s2)cc1,inactive,–
CC(C)C[C@@H]1Cc2[nH][nH]c(=O)c2[C@H](CCc2ccccc2)O1,inactive,–
CC(=O)Nc1cnc(-c2ccc(O)cc2C)cn1,inactive,–
COc1ccc2oc(-c3ccc(C)c(NC(=O)c4sc5ccccc5c4Cl)c3)nc2c1,inactive,–
CC1=Nc2cc(C(=O)NCc3ccc(C)cc3)ccc2Sc2ccc(Cl)cc21,inactive,–
Cc1ccc2nc(NC(=O)c3nc(SCc4ccccc4F)ncc3Cl)sc2c1,inactive,–
O=C(CCCn1c(=O)c2cccn2c2cccnc21)NCc1ccc(F)cc1,inactive,–
COc1ccc([C@H]2CC(=O)C=C(c3ccc(OC(F)(F)F)cc3)C2)cc1OC,14.1 µM (active),–
COc1ccccc1-c1n[nH]c2c1[C@H](C)CC[C@H]2C(C)C,25.1 µM (active),–
CC(=O)N1CCc2cc(S(=O)(=O)NC(Cc3ccccc3)C(=O)NCc3ccc(C)cc3)ccc21 (centres undefined),inactive,–
Cc1ccc(C2CCN(C(=O)c3cnn(-c4ccccc4Cl)c3C3CCN(C(=O)OC(C)(C)C)CC3)C2)cc1 (centres undefined),inactive,–
COc1cc(CNC(=O)c2cc3n(n2)CCCN(Cc2cccc(F)c2)C3=O)cc(OC)c1OC,inactive,–
COc1ccc(-c2onc(C)c2C)cc1S(=O)(=O)NCc1cccs1,inactive,–
CCc1ccccc1NC(=O)c1cc(-c2ccc3c(c2)OCO3)on1,inactive,–
COc1ccccc1CN1CCC(CNC(=O)c2cnn(-c3cccc(Cl)c3)c2C2CCN(C(=O)OC(C)(C)C)CC2)CC1,inactive,–
COc1ccc([C@H]2CC(=O)C=C(/C=C/c3ccccc3)C2)cc1,inactive,–
COc1ccc(-c2cc3c(c4c2ccn4C)C2CCC3C2)cn1 (centres undefined),20 µM (active),–
CC1CN(C(=O)N2CCC(C(=O)NCc3cccs3)CC2)c2ccccc2O1 (centres undefined),inactive,–
O=C(Nc1ccc(-c2nc3cc(NC(=O)c4ccccc4Cl)ccc3o2)cc1)c1ccccc1Cl,inactive,–
Cc1ccc(C(=O)O/N=C(\N)c2ccccn2)cc1Cl,7.08 µM (active),–
O=C(CNC(=O)OCc1ccccc1)Oc1cc2oc(=O)cc(-c3ccccc3)c2cc1Cl,7.08 µM (active),–
CCC(=O)c1ccc(N2CCN(C(=O)c3cc([N+](=O)[O-])ccc3F)CC2)c(F)c1,12.6 µM (active),–
Cc1ccc(/C=N/NC(=O)Cn2ccc(C(F)(F)F)n2)o1,inactive,–
COc1ccc(CNc2nc(-c3ccccc3)nn2C(=O)c2ccccc2OC)cc1,inactive,–
CCOc1ccc(-c2nonc2NC(=O)c2oc3ccc(CC)cc3c2C)cc1,inactive,–

Structure (SMILES),Potency,growth rescue (activation)
Cc1ccc(Cn2c(=O)n(CCCC(=O)NCc3ccccc3Cl)c(=O)c3ccccc32)cc1,inactive,–
Cc1ccc(OCC(=O)Nc2ccc3oc(=O)ccc3c2)cc1C,inactive,–
CCC1CCCCN1C(=O)Cn1c(=O)n(CCCCCC(=O)NCc2ccccc2)c(=O)c2sccc21 (centres undefined),inactive,–
CCc1noc(C)c1C(=O)N1CCN(S(=O)(=O)c2cccc(C(F)(F)F)c2)CC1,inactive,–
Cc1ccccc1-n1nc(SCC(=O)O)sc1=S,inactive,–
O=C(Nc1ccc2oc(-c3ccc(O)c(Br)c3)nc2c1)c1cc2ccccc2o1,inactive,–
COc1ccc([N+](=O)[O-])cc1NCC(=O)c1ccc(C)cc1,inactive,–
Cc1ccccc1OCC(=O)NCC(=O)OCC(=O)c1ccc2ccccc2c1,inactive,–
O=C1N(Cc2ccccc2)c2ccc(Cl)cc2C1(O)c1c[nH]c2ccccc12 (centres undefined),inactive,–
COc1ccc(C2=NC3(CCCCC3)N(CC(=O)Nc3ccc(C(C)C)cc3)C2=O)cc1,inactive,–
O=S(=O)(c1ccc(Br)c2ccccc12)N1CCOCC1,14.1 µM (active),–
CC(=O)Nc1cccc(-c2cc(NC(C)=O)c3ncc(-c4ccccc4)n3c2)c1,inactive,–
CCOC(=O)CNc1nc(Cl)nc(Nc2ccccc2)n1,inactive,–
CCOC(=O)c1ccc2c(c1)N(Cc1cccc(OC)c1)C(=O)c1ccccc1S2(=O)=O,inactive,–
COc1cc(OC)c(OC)cc1CN1CCN(C(=O)c2cccc3ccccc23)CC1,inactive,–
CNC(=O)c1nnc(Cc2ccc(Cl)cc2)o1,inactive,–
CN(Cc1ccccc1)C(=O)c1cc2c(=O)n(C)c3ccccc3c2s1,inactive,–
CC(=O)Oc1ccc(-c2nc3c(C)cccc3c(=O)o2)cc1,12.6 µM (active),–
C=Cc1ccc(Cn2c(C(=O)O)c(CNC3CCCC3)c3ccc(C)cc32)cc1,inactive,–
COc1cccc2c1CCC(NC(C)=O)C2=O (centres undefined),inactive,–
CCOc1ccc(OCCSc2nc3ccccc3n2CC(=O)O)cc1,inactive,–
O=c1onc(-c2cccs2)n1Cc1ccccc1,12.6 µM (active),–
O=C(NCCc1ccc(Cl)cc1)c1ccc2nc(CCc3ccccc3)oc2c1,inactive,–
Cc1cccc(Nc2cc(C)nc(-n3nc(C)cc3C)n2)c1,inactive,–
